From PubChem
Shown are actives, neighbours in structure and some others; about 32% of the full set was active somewhere.
CYP2C9 inh = human CYP2C9 inhibition. AID 777. CYP2C9 Supersomes, luciferin-H conversion, luminescence. 20% of 96,000 active. inhibition, % at 5 µM;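 active = blocking of liver enzyme CYP2C9 beyond about 50% at 5 µM, limit read from the data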
Target sequence (P11712 whole entry, looked up): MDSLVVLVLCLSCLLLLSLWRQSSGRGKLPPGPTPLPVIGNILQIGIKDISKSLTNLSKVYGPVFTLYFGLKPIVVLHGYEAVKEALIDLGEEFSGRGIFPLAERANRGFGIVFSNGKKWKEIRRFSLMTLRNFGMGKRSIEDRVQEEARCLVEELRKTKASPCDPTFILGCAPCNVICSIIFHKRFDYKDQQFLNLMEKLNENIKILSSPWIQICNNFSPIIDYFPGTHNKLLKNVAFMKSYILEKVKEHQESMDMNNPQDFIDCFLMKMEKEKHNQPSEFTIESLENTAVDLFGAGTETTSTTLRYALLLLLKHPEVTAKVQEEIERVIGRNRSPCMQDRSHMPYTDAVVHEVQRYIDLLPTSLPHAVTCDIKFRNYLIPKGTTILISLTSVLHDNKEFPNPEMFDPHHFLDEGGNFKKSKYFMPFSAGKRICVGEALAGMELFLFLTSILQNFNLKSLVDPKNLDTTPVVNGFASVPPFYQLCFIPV
CYP2C9 activ = increases human cytochrome P450 2C9 activity | P11712 | recombinant CYP2C9, luciferin-H conversion, luminescence; active compounds read high; factor 1 = untreated enzyme, 0 = blocked | activation factor at 5 µM | 1.4% of 96,000 active | AID 1024;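 active = activation factor of 2 or more for CYP2C9 at a 5 µM dose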;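 also: 0 = sulfaphenazole-blocked wells and 1 = vehicle-only wells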
PostGolgi yeast = growth inhibition of a yeast mutant, post-Golgi transport screen; post-Golgi transport phenotypic cell assay; inhibition, % at 10 µM; 0.9% of 98,000 active;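 also: yeast cells grown in 1536-well plates; yeast grown about 18 h at 30C before absorbance read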
PostGolgi ctrl = yeast control strain growth, post-Golgi counter-screen | efflux-deficient yeast background strain, growth absorbance A615, 16 h | inhibition, % at 10 µM | 5% of 98,000 active | AID 738
CYP2C19 inhib = inhibitors of human CYP2C19. P33261. CYP2C19 Supersomes, luciferin-H EGE luminescence, 30 min. inhibition, % at 5 µM. 21% of 96,000 active;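 active = CYP2C19 inhibition above a set limit at 5 µM in the primary screen, cut at about 50% in these data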;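 also: plate controls were negative control wells for no effect and 2.5 mM tranylcypromine positive control for full effect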
CYP2C19 activ = activators of human cytochrome P450 2C19; activation factor at 5 µM; recombinant CYP2C19, luciferin-H EGE luminescence; active compounds read high; 0 = fully inhibited enzyme, 1 = untreated enzyme; P33261; 96,000 tested, under 10 active;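 active = activation factor of at least 2 at 5 µM in the primary screen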;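 also: 0 = wells with 2.5 mM tranylcypromine and 1 = vehicle-only wells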
* hit, by the source's call; / = no result given. Rule as the data show it, unless noted: active = inhibition above about 30%; inactive = the rest.

SMILES	CYP2C9 inh	CYP2C9 activ	PostGolgi yeast	PostGolgi ctrl	CYP2C19 inhib	CYP2C19 activ
O=C(OCCN(C1=NS(=O)(=O)c2ccccc21)c1ccccc1Cl)c1ccc(Cl)cc1	87*	0.1	-3	13	44	0.6
Nc1nc(SCC(=O)OCc2ccccc2)[nH]c(=O)c1NC(=O)c1ccco1	-13	1.1	-4	-4	-21	1.2
Cc1cc(=O)[nH]c(SCc2nc3ccccc3s2)n1	20	0.8	-3	-3	38	0.6
Brc1ccccc1-c1nnc(CSc2nnnn2-c2ccccc2)o1	42	0.6	3	28	92*	0.1
Cc1nc2ccccc2n1-c1ccccc1	40	0.6	-1	21	67*	0.3
Cc1onc(-c2ccccc2)c1C(=O)N/N=C(\N)COc1ccc(Cl)cc1	74*	0.3	4	6	69*	0.3
COC(=O)c1ccc(NC(=O)CSc2nnc(COc3ccccc3)n2C)cc1	17	0.8	8	13	15	0.8
CC1CC(=O)N(CC(=O)NCc2ccco2)c2ccccc2S1 (stereo not drawn)	2	1	-2	6	52*	0.5
Cc1cccc(N(CC(=O)NC2CCCCC2)C(=O)c2c(C)noc2C)c1	32	0.7	-2	-2	2	1
CC1(C)Cc2nc3sc4c(SCC(=O)NCc5ccco5)ncnc4c3cc2CO1	64*	0.4	0	-6	46	0.5
COc1ccc(S(=O)(=O)N(C)CC(=O)NCCC2=CCCCC2)cc1C	-26	1.3	1	18	88*	0.1
O=C(CCS(=O)(=O)c1cccc2nsnc12)NC1CCCCC1	-18	1.2	9	-7	25	0.8
O=C(CCC(=O)c1cccs1)OCC(=O)c1ccc(Cl)s1	25	0.8	2	14	44	0.6
CCCCOC(=O)n1c(SCC(=O)N(C)C)nc2ccccc21	77*	0.2	3	11	44	0.6
CCSc1nc(O)c(C2OC(=O)c3c2ccc(OC)c3OC)c(=O)n1CC (stereo not drawn)	18	0.8	-4	4	15	0.8
Cc1ccc(N(C(=O)CNC(=O)c2ccco2)C(C(=O)NCC2CCCO2)c2ccccc2)cc1 (stereo not drawn)	16	0.8	-5	-4	85*	0.1
COC(=O)CSc1cc(C)nc2ccc(OC)cc12	12	0.9	-4	2	30	0.7
Cc1nc(S(=O)(=O)N(C)Cc2ccccc2)c(C#N)c(C)c1Cl	34	0.7	4	3	10	0.9
Cn1c(SCC(=O)NCc2ccc3c(c2)OCO3)nnc1-c1cc2ccccc2cc1O	/	/	-6	4	/	/
Cc1ccccc1Nc1c(N)c(=O)oc2ccccc12	65*	0.4	2	19	96*	0
CC(C)OC(=O)CN1CCN(S(=O)(=O)c2cc(Cl)ccc2Cl)CC1	-114	2.1*	0	0	83*	0.2
CS(=O)(=O)N(CC(=O)N1CCCCCC1)c1ccc(Br)cc1	37	0.6	12	13	77*	0.2
O=C(Cn1c(CN2CCCCC2)nc2ccccc2c1=O)NCc1ccco1	75*	0.3	-4	2	55*	0.5
Cc1ccc(-c2csc3nnc(SCc4csc(C)n4)n23)cc1	90*	0.1	0	12	75*	0.2
CC1(C)C(N(O)C(=O)Nc2ccc(Cl)cc2)N(c2ccc(Cl)cc2)C(=O)N1CC(=O)NN (stereo not drawn)	41	0.6	-3	8	35	0.6
COc1cc(CC(=O)NCc2ccccn2)cc(OC)c1OC	-8	1.1	-11	9	14	0.9
C=CCNC(=O)c1ccc2c(c1)nnn2C	0	1	-5	6	4	1
CCCOCCOC(=O)c1[nH]c2c(c1C)C(=O)CC(c1cc(OC)ccc1OC)C2 (stereo not drawn)	/	/	3	12	/	/
Clc1ccccc1Cn1nnc(-c2cccs2)n1	45	0.6	-3	12	36	0.6
